Source: PubChem BioAssay
TDP1 cell CPT = qHTS for Inhibitors of human tyrosyl-DNA phosphodiesterase 1 (TDP1): qHTS in cells in presence of CPT; chicken DT40 Tdp1-/-;hTDP1 cells + 20 nM CPT, ATP luminescence, 48 h; Potency, µM (highest dose often 46.2 µM), hits mostly inhibitors; actives 12% (n = 420,000); AID 686979, 2013; also: nearly all actives have a fitted effect of over 55% in size
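Chicken DT40 Tdp1-/- cells complemented with human TDP1, 400 cells/well, exposed to compounds plus 20 nM camptothecin for at least 48 h at 37 C; viability read as ATP content by CellTiter-Glo luminescence.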
HT1080 IDH1KD tx = qHTS for induction of synthetic lethality in tumor cells producing 2HG: qHTS for the HT-1080-IDH1KD cell line; HT-1080 IDH1 knockdown viability, ATP luminescence, 48 h; Potency, µM (doses to about 46.1 µM), usual class: cytotoxic; actives 2% (n = 360,000); AID 686971, 2013
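Assay cells: HT-1080 with IDH1 knockdown, 750 per well, RPMI/5% FBS. Exposure: 48 h at 37 °C following 2 h pre-incubation. Read: CellTiter-Glo luminescence; fitted concentration-response, curve class assigned.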
HT1080NT lethal = qHTS for induction of synthetic lethality in tumor cells producing 2HG: qHTS for the HT-1080-NT fibrosarcoma cell line | HT-1080-NT fibrosarcoma viability, CellTiter-Glo ATP luminescence, 48 h | Potency, µM (top dose mostly 46.1 µM), actives largely listed as cytotoxic | actives 1.6% (n = 360,000);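 also: NT is the 2HG producing partner of a matched IDH1 knockdown line; nearly all actives have a fitted effect of over 55% in size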
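HT-1080-NT fibrosarcoma cells (2HG-overproducing), 750 cells/well in RPMI with 5% FBS, dosed after 2 h and incubated 48 h at 37C. CellTiter-Glo luminescence normalized to DMSO and no-cell wells; concentration-response curves fitted and classed.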
DT40 TDP1 no CPT = qHTS for Inhibitors of human tyrosyl-DNA phosphodiesterase 1 (TDP1): qHTS in cells in absence of CPT; DT40 Tdp1-/- hTDP1 cells, no CPT, ATP luminescence, 48 h; Potency, µM (top dose mostly 46.2 µM), usual class: inhibitors; actives 15% (n = 420,000); also: nearly all actives have a fitted effect of over 55% in size
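Readout: luminescence from CellTiter-Glo after 30 min in the dark at RT. Cells: DT40 Tdp1-/- with stable hTDP1, 400/well. Exposure: compounds alone, ≥48 hr, 37 °C.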
IL1B secr inh = qHTS for Inhibitors of Inflammasome Signaling: IL-1-beta AlphaLISA Primary Screen. actives 4.7% (n = 360,000). activity change, % at 57.5 µM. THP-1 LPS/ATP IL-1B secretion, AlphaLISA, 16 h; stronger effect = lower value; in the data active = activity change below about -50%; inconclusive = mostly about -30% to -49%
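Secreted IL-1B measured by AlphaLISA bead assay after 16 h compound exposure of THP-1 cells; compounds (final up to 57.5 uM) added 1 h before LPS (250 ng/mL) and ATP (1.25 mM) stimulation; lower signal means less secretion.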
A number is an active result; ! = not confirmed by another sample. The list is not random: actives were taken first. Their share in the collection is about 19%. Unless noted, calls follow the shape of the dose curve; as a rule, active = well fitted curve in the direction sought with a large enough effect; inconclusive = small, poorly fitted or top-dose-only effect, or another doubt; inactive = no such curve, though single readings can be large; an effect the other way counts as inactive or inconclusive.

How did CCC(=NNC(=O)c1ccc2c(c1)nc(C)n2CC)c1cc(F)ccc1O do in these assays?
TDP1 cell CPT: 13µM; HT1080 IDH1KD tx: inconclusive; HT1080NT lethal: inactive; DT40 TDP1 no CPT: 12µM; IL1B secr inh: inactive

Results for COc1cccc(NC(=S)Nc2cc(C)cc(C)n2)c1 ?
TDP1 cell CPT: inactive; HT1080 IDH1KD tx: inactive; HT1080NT lethal: inactive; DT40 TDP1 no CPT: inactive

What do the screens show for `Nc1ccc(N2CCOCC2)c(S(=O)(=O)Nc2cc(Cl)ccc2Cl)c1`?
TDP1 cell CPT: inactive; HT1080 IDH1KD tx: inactive; HT1080NT lethal: inactive; DT40 TDP1 no CPT: inactive; IL1B secr inh: inactive

Results for O=C(NCc1ccccc1Cl)c1c2c(nc3ccccc13)C(=O)N(C1CCCCC1)C2 ?
TDP1 cell CPT: 18.4µM; DT40 TDP1 no CPT: inconclusive

What do the screens show for `COc1ccc(-c2cccc3c2C2CC3CCN2C(=O)OCc2ccccc2)cc1` (centres undefined)?
TDP1 cell CPT: inconclusive; HT1080 IDH1KD tx: inactive; HT1080NT lethal: inactive; DT40 TDP1 no CPT: inconclusive; IL1B secr inh: inactive

What do the screens show for `COc1cc2nc(NC3CCN(Cc4ccccc4)CC3)nc(N3CCCN(C)CC3)c2cc1OC`?
TDP1 cell CPT: 5µM; HT1080 IDH1KD tx: 2.8µM; HT1080NT lethal: 6.3µM; DT40 TDP1 no CPT: 5µM

How did Cc1cccn2c(=O)c3cc(C(=O)NC4CCCCC4)c(=N)n(Cc4ccc(F)cc4)c3nc12 do in these assays?
TDP1 cell CPT: 8.2µM; HT1080 IDH1KD tx: inactive; HT1080NT lethal: inactive; DT40 TDP1 no CPT: 15µM; IL1B secr inh: inactive

Results for O=C(NCc1ccco1)C1CCCN1C(=O)Nc1cccc(Cl)c1 (centres undefined) ?
TDP1 cell CPT: inactive; HT1080 IDH1KD tx: inactive; HT1080NT lethal: inactive; DT40 TDP1 no CPT: inactive; IL1B secr inh: inactive

What do the screens show for `CSc1ccccc1C(=O)C1CCCN(Cc2cnn(-c3ccccc3)c2)C1` (centres undefined)?
TDP1 cell CPT: inactive; HT1080 IDH1KD tx: inconclusive; HT1080NT lethal: inactive; DT40 TDP1 no CPT: inconclusive; IL1B secr inh: inactive

What do the screens show for `COc1ccc(CCC(=O)OCC(=O)Nc2c(C)nn(-c3ccccc3)c2C)cc1`?
TDP1 cell CPT: inactive; HT1080 IDH1KD tx: inactive; HT1080NT lethal: inactive; DT40 TDP1 no CPT: inactive; IL1B secr inh: inactive

How did O=C1C=C(N(CCO)Cc2ccccc2)c2ccccc2C1=O do in these assays?
TDP1 cell CPT: 18.4µM; HT1080 IDH1KD tx: 14.6µM; HT1080NT lethal: 8.2µM; DT40 TDP1 no CPT: 20.6µM; IL1B secr inh: -97.8

What do the screens show for `CCN(c1ccc(OC)cc1)S(=O)(=O)c1nnc(NC(=O)c2ccccc2Cl)s1`?
TDP1 cell CPT: inconclusive; HT1080 IDH1KD tx: inactive; HT1080NT lethal: inactive; DT40 TDP1 no CPT: 16µM!; IL1B secr inh: inactive

How did COc1ccc(N=C2NC(=O)/C(=C/c3ccc(O)c(OC)c3)S2)cc1 do in these assays?
TDP1 cell CPT: inconclusive; HT1080 IDH1KD tx: inactive; HT1080NT lethal: inactive; DT40 TDP1 no CPT: inconclusive; IL1B secr inh: -66.5

How did Cc1ccc(C)n1-n1cnc2sc3c(c2c1=O)CCC3 do in these assays?
TDP1 cell CPT: inconclusive; HT1080 IDH1KD tx: inactive; HT1080NT lethal: inactive; DT40 TDP1 no CPT: inconclusive; IL1B secr inh: inactive

How did CCC1CN(C(=O)NCc2ccccc2)c2ccccc2O1 (centres undefined) do in these assays?
TDP1 cell CPT: inactive; HT1080 IDH1KD tx: inactive; HT1080NT lethal: inactive; DT40 TDP1 no CPT: inconclusive; IL1B secr inh: inactive

How did NS(=O)(=O)c1ccc(NC(=O)COc2ccc(S(=O)(=O)N3CCCC3)cc2)cc1 do in these assays?
TDP1 cell CPT: inactive; HT1080 IDH1KD tx: inactive; HT1080NT lethal: inactive; DT40 TDP1 no CPT: inactive; IL1B secr inh: inactive

How did CN(Cc1ccc(Cl)cc1Cl)C(=O)Cc1ccc(S(=O)(=O)N2CCOCC2)s1 do in these assays?
TDP1 cell CPT: inconclusive; HT1080 IDH1KD tx: inactive; HT1080NT lethal: inactive; DT40 TDP1 no CPT: inconclusive; IL1B secr inh: inactive
